# Experimental data from PubChem BioAssay.
# Calls of active or inactive are those of the source.
# How the values were obtained:
# [1] = system: Plasmodium falciparum Sir2 (PF13_0152, Sir2A); test: Plasmodium falciparum Sir2A binding compounds – biochemical, small-molecule microarray, 635 nm fluorescence, primary screen (AID 1098); settings: fluorescence 635 nm, higher = more signal;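 further: score merges spot fluorescence intensity with its signal-to-noise ratio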
# [2] = probe aDKK1 binding to arrayed compounds – biochemical, biotinylated probe, 635/667 nm fluorescence, primary screen (AID 1099); settings: small-molecule microarray, higher = more signal;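 further: score merges 667nm spot fluorescence with signal to noise across triplicate slides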
# [3] = probe aCHRDL2 binding to arrayed compounds – biochemical, biotinylated probe, 635/667 nm fluorescence, primary screen (AID 1100); settings: small-molecule microarray, higher = more signal
# [4] = change in splice reporter luminescence, either direction, cell-based, HEK293, spliceosome inhibition project, primary screen (AID 1101); settings: HEK293 splicing luciferase reporter, 24 h, higher = more signal, called active from +8 up or from −8 down;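 further: HEK293 cells carrying a splicing-competent luciferase reporter gene; test concentration not given here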
# [5] = biological target: Fibroblast growth factor 10 (Homo sapiens) (UniProt O15520); test: compounds binding fibroblast growth factor 10 – biochemical, small-molecule microarray, 635 nm fluorescence, primary screen (AID 1102); settings: FGF10 binding, fluorescence 635 nm, higher = more signal
# Sequence of Fibroblast growth factor 10 (Homo sapiens) (O15520 whole entry, looked up): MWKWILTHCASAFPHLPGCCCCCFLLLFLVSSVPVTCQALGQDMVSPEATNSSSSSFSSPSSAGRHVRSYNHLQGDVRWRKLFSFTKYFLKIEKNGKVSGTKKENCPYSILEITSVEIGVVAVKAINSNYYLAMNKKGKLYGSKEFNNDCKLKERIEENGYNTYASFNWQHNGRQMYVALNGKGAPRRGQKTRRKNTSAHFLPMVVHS
# [6] = system: glycogen synthase kinase-3 (GSK3A per assay name; protocol says GSK3B); test: compounds binding glycogen synthase kinase-3 – biochemical, small-molecule microarray, 635 nm fluorescence, GSK3A, primary screen (AID 1103); settings: fluorescence 635 nm, higher = more signal; further: the record names both GSK3A and GSK3B
# [7] = biological target: Epidermal growth factor receptor (Homo sapiens) (UniProt P00533); test: compounds binding epidermal growth factor receptor – biochemical, small-molecule microarray, 635 nm fluorescence, primary screen (AID 1104); settings: EGFR binding, higher = more signal;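 further: score merges 667 nm emission intensity with spot signal to noise over triplicate slides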
# Sequence of Epidermal growth factor receptor (Homo sapiens) (P00533 whole entry, looked up): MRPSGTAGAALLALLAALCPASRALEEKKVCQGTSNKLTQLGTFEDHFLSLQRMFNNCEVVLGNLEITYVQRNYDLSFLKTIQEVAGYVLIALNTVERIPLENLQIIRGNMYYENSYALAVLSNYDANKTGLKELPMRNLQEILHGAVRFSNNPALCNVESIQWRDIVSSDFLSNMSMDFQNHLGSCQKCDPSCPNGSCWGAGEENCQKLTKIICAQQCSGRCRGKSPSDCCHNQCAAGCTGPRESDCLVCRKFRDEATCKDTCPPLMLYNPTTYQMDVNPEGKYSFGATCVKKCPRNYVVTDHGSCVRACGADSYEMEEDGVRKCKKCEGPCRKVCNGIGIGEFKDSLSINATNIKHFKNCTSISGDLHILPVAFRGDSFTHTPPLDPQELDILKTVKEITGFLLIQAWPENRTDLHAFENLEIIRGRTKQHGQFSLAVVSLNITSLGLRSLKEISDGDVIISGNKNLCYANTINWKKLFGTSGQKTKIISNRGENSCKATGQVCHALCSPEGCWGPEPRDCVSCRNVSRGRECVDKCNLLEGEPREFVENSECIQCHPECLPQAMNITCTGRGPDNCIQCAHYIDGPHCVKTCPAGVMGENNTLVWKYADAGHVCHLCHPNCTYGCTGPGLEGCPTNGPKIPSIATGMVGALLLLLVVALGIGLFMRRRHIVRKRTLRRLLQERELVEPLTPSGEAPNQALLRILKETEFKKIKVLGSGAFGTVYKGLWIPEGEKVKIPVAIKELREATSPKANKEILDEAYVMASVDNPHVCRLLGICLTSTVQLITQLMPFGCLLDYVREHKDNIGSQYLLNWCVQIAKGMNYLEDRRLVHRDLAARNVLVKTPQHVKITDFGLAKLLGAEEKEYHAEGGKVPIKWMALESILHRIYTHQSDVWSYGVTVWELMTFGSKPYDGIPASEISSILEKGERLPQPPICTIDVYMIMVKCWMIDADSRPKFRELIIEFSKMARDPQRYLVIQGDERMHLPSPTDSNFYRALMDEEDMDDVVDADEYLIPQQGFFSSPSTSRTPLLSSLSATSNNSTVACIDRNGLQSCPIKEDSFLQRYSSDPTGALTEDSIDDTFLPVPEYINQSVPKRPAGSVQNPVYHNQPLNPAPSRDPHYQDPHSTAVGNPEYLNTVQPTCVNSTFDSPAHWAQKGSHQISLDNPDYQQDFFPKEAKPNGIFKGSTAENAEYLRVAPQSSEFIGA
# [8] = biological target: Follistatin-related protein 3 (Homo sapiens) (UniProt O95633); test: compounds binding follistatin-related protein 3 – biochemical, small-molecule microarray, 635 nm fluorescence, primary screen (AID 1105); settings: FSTL3 binding, higher = more signal;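 further: score merges emission near 667 nm and signal to noise per printed spot across three slides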
# Sequence of Follistatin-related protein 3 (Homo sapiens) (O95633 whole entry, looked up): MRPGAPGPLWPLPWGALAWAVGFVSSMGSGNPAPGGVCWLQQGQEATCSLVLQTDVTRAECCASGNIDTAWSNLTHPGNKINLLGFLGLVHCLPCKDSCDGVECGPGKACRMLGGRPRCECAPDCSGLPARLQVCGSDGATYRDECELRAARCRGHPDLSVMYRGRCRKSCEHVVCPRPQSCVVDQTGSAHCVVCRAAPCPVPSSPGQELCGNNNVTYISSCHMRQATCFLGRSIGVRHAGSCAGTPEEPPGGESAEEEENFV
# [9] = biological target: Dickkopf-related protein 1 (Homo sapiens) (UniProt O94907); test: small molecules binding DKK1 protein – biochemical, small-molecule microarray, 635 nm fluorescence scan, primary screen (AID 1106); settings: higher = more signal;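 further: score merges emission near 667 nm with signal to noise over three replicate slides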
# Sequence of Dickkopf-related protein 1 (Homo sapiens) (O94907 whole entry, looked up): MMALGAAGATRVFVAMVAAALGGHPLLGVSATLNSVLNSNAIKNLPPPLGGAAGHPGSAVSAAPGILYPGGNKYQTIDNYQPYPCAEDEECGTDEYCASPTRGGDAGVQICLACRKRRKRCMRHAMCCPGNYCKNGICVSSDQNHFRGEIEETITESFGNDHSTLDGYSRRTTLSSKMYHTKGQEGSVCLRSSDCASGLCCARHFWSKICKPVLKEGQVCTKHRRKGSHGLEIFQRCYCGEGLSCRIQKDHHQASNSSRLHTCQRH
# [10] = system: Inhibin beta A chain (activin A); test: small molecules binding activin A – biochemical, small-molecule microarray, 635 nm fluorescence scan, primary screen (AID 1107); settings: INHBA, higher = more signal;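 further: mouse activin A protein probed at 4.33 µg/mL on printed slides; score merges bound-protein fluorescence near 667 nm with spot signal-to-noise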
# [11] = system: Human papillomavirus type 1a protein E7 (residues 44-93); test: small molecules binding HPV E7 44-93 – biochemical, small-molecule microarray, residues 44-93, 635 nm fluorescence, primary screen (AID 1108); settings: fluorescence 635 nm, higher = more signal;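 further: E7 fragment applied at 1 µg/mL in TBST for 1 h at 4 C; score combines spot fluorescence with its signal to noise ratio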
# [12] = hepatitis C replication reporter changes, two-sided – Huh7 cells, luciferase reporter, HCV replication inhibitor project, primary screen (AID 1109); settings: Huh7 HCV replicon luciferase reporter, 48 h; higher = more signal;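 further: huh7 hepatoma cells harbouring a luciferase neomycin HCV replicon reporter; luciferase luminescence as measure of HCV replicon replication; test concentration not given here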
# [13] = biological target: Left-right determination factor 2 (Homo sapiens) (UniProt O00292); test: small molecules binding LEFTY2 protein – biochemical, small-molecule microarray, 635 nm fluorescence scan, primary screen (AID 1110); settings: higher = more signal
# Sequence of Left-right determination factor 2 (Homo sapiens) (O00292 whole entry, looked up): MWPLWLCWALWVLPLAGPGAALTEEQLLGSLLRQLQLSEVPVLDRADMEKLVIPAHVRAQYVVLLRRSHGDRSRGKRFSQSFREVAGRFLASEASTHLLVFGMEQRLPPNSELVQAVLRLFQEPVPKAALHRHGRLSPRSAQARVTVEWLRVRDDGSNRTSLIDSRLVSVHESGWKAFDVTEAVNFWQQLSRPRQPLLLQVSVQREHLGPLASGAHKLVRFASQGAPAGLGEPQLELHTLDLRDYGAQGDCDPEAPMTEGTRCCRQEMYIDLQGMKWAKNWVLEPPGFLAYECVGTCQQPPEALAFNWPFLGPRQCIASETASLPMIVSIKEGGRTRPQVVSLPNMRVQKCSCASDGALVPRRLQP
# [14] = biological target: Calmodulin-1 (Homo sapiens) (UniProt P0DP23); test: small molecules binding calmodulin-1 with EGTA – biochemical, small-molecule microarray, Cy5-labelled CALM1, profiling panel (AID 1111); settings: Cy5-CALM1 binding fluorescence, higher = more signal;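 further: labelled calmodulin applied in Tris saline Tween buffer holding calcium plus EGTA and DTT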
# [15] = biological target: Calmodulin-1 (Homo sapiens) (UniProt P0DP23); test: small molecules binding Ca-loaded calmodulin-1 – biochemical, small-molecule microarray, Cy5-labelled CALM1, plus calcium, artefact control for SMM control-protein annotation, profiling panel (AID 1112); settings: Cy5-CALM1 binding fluorescence, higher = more signal;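 further: score merges spot fluorescence with signal to noise from triplicate slides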
# [16] = probe aWnt5a binding to arrayed compounds – biochemical, biotinylated probe, 635/667 nm fluorescence, primary screen (AID 1113); settings: small-molecule microarray, higher = more signal;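 further: score merges 667 nm fluorescence intensity with signal-to-noise per printed feature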
# [17] = probe aShh binding to arrayed compounds – biochemical, biotinylated probe, 635/667 nm fluorescence, primary screen (AID 1114); settings: small-molecule microarray, higher = more signal;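 further: probe is biotin-labelled aShh protein from a stem cell growth factor screen; measures binding of labelled protein to compounds printed on the slide; score merges feature fluorescence at 667 nm with signal-to-noise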
# [18] = probe aNog binding to arrayed compounds – biochemical, biotinylated probe, 635/667 nm fluorescence, primary screen (AID 1115); settings: small-molecule microarray, higher = more signal;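 further: probe is biotinylated aNog protein used at 0.15 µg/mL for 1 h at 4 C; z-score combines 667 nm fluorescence of each spot with its signal to noise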
# [19] = biological target: Torsin-1A-interacting protein 1 (Homo sapiens) (UniProt Q5JTV8); test: compound microarray binding of lysate hLAP1 – cell lysate, small-molecule microarray, COS7 lysate, 635/667 nm fluorescence, primary screen (AID 1116); settings: 635 nm fluorescence, higher = more signal
# Sequence of Torsin-1A-interacting protein 1 (Homo sapiens) (Q5JTV8 whole entry, looked up): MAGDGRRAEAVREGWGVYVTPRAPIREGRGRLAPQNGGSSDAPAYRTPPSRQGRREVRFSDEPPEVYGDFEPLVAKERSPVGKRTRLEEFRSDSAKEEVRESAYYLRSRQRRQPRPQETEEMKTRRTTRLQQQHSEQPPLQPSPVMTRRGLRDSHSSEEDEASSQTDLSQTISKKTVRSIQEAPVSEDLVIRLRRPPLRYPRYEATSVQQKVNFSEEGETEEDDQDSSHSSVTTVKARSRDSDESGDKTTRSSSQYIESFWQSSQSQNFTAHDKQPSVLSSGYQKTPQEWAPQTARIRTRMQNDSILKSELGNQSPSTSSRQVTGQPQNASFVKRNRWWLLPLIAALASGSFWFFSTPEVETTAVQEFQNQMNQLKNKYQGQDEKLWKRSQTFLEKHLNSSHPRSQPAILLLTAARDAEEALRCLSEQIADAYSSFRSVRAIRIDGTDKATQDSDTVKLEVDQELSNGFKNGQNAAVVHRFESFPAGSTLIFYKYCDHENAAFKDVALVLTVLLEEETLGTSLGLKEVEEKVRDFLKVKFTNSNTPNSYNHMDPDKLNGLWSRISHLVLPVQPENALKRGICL
# [20] = biological target: Alpha-bungarotoxin (Bungarus multicinctus) (UniProt P60615); test: compounds binding labelled alpha-BTX control protein – biochemical, small-molecule microarray, Alexa647 label, 635/667 nm fluorescence, artefact control for SMM control protein annotation, profiling panel (AID 1117); settings: alpha-BTX-A647 binding fluorescence, higher = more signal
# Sequence of Alpha-bungarotoxin (Bungarus multicinctus) (P60615 whole entry, looked up): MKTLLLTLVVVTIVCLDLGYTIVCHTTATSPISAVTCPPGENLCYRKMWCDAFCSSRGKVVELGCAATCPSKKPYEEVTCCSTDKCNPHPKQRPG
Compound,composite z-score [1],composite z-score [2],composite z-score [3],z-score [4],composite z-score [5],composite z-score [6],composite z-score [7],composite z-score [8],composite z-score [9],composite z-score [10],composite z-score [11],z-score [12],composite z-score [13],composite z-score [14],composite z-score [15],composite z-score [16],composite z-score [17],composite z-score [18],composite z-score [19],composite z-score [20]
COC(=O)[C@@]1(Cc2ccc(OC)cc2)[C@H]2c3cc(C(=O)N(C)C)n(Cc4ccccc4)c3C[C@H]2CN1C(=O)c1ccccc1,0.656,0.268,-0.332,-2.28 (inactive),0.0697,0.0849,-0.342,-0.0447,-0.128,0.825,1.34,-1.66,-0.367,1.63,1.03,-0.0681,-0.12,-0.759,-0.681,0.187
CCOC(=O)C[C@H]1[C@H](OC(=O)c2ccccc2-c2ccccc2)[C@@H](NC(=O)c2ccc3ccccc3n2)c2cc(OCCCO)ccc2N1C(=O)c1ccc2ccccc2n1,0.638,-0.267,-0.535,-1.19 (inactive),0.611,0.0214,0.378,0.469,0.452,-0.0055,0.437,-0.863,0.152,-0.0654,-0.127,-0.174,-0.265,-0.328,0.358,0.567
CN1C(=O)C2C=CC(C(O)c3c(F)cccc3Cl)N(Nc3ccccc3)C2C1=O (stereo not given),1.54,0.308,0.92,1.29 (inactive),0.657,-0.0475,0.257,0.71,-0.534,0.909,1.19,-0.659,-0.445,1.45,0.496,-0.0276,0.432,0.707,0.0127,0.904
CN1C(=O)C2C=CC(C(O)Cc3ccccc3)N(N(c3ccccc3)c3ccccc3)C2C1=O (stereo not given),0.86,0.46,0.733,0.653 (inactive),0.812,-0.227,-0.567,-0.068,-0.303,0.864,0.501,-0.251,-0.268,-0.0282,0.372,0.0438,0.0469,1.14,0.368,0.678
O=C(O)[C@H]1C[C@H]2C(=O)N3CCC[C@H]3C(=O)N2[C@H]1c1cccc(OCCO)c1,1.6,0.0484,0.0998,-0.184 (inactive),0.262,0.486,0.0626,0.384,0.884,-0.0254,1.1,1.55,0.266,0.0384,0.286,-0.0944,-0.167,0.0951,0.83,1.67
CCOC(=O)[C@H]1C/C=C/C[C@H](C(=O)OCC)C(=O)O[C@H]2[C@@H](OC)O[C@H](CO)[C@@H](OC(=O)Nc3ccc(OC)cc3)[C@@H]2OC1=O,0.692,0.481,0.564,0.0675 (inactive),1,1.03,0.368,1.29,0.46,0.467,0.89,-2.82,0.721,0.433,0.118,0.0395,-0.0146,0.206,0.753,1.09
C[C@]12C(=O)N(CCCCCCO)[C@@H]3C(=O)N(c4ccc(Cl)cc4)CC=CC31O[C@@H]1/C=C\CCCOC(=O)C12 (stereo not given in full),1.93,-0.134,0.391,-1.54 (inactive),-0.188,-0.431,-0.506,-0.394,-0.742,1.05,-0.358,-0.67,-1,-0.821,-0.559,0.0297,-0.0813,0.782,0.121,-0.0604
CC(C)NC(=O)[C@@]1(C)c2ccccc2C(=O)N(C(C)C)[C@H]1c1ccc(CO)cc1,1.58,-0.123,0.925,0.0862 (inactive),-1.09,-0.643,-1.68,-0.673,-1.81,-1.53,-0.609,-0.593,-3.05,-0.614,-0.0732,-0.296,-0.154,-0.435,-1.97,-0.43
C=C[C@@H](COC(C)=O)NS(=O)(=O)c1ccc(Br)cc1,0.549,-0.103,-0.0829,23.4 (active),0.172,0.444,0.118,0.412,0.77,0.361,0.487,-0.178,0.219,-0.271,-0.144,-0.0478,-0.0643,-0.538,-0.0651,0.225
CN(C)C(=O)[C@]1(CCC(=O)OC(C)(C)C)N=C(c2ccc(OCCCO)cc2)O[C@@H]1c1ccccc1,0.11,0.937,1.01,-0.403 (inactive),0.617,1.11,-0.0133,0.011,-0.136,0.12,1.17,0.381,0.119,0.989,0.744,0.14,0.0793,0.289,2.76,0.654
C=C(C(=O)CC[C@H](OC(=O)c1cccnc1)c1ccc(CO)o1)C(C)C,1.08,0.0114,-0.239,0.586 (inactive),0.866,0.836,0.0193,0.406,0.603,0.935,0.362,-1.43,0.584,0.627,-0.316,0.0973,0.39,0.013,1.18,1.19
CCCC[C@@H]1C[C@H]1[C@@H](NC(=O)c1cccnc1)c1ccc(-c2ccccc2)cc1,0.0651,-0.161,0.993,-4.22 (inactive),-1.19,-1.2,-1.46,-1.01,-1.44,0.936,-0.447,-1.95,-1.99,-0.297,0.742,-0.141,2.01,-0.744,-1.2,-0.556
